This passage reports outcome and AC50 results from PubChem BioAssay (EPA / NIEHS).

As usually defined, the AC50 is the midpoint of the concentration-response curve, whichever way the signal moves.

Records with an inconclusive call do not appear. The source made the active and inactive calls. How the source made its calls: active means hit-call score of the fitted dose curve at least 0.9, where 1 is the maximum; inconclusive means response in the unintended direction; inactive means score below 0.9.

Experiment [1] has as its system zebrafish Estrogen Receptor (ESR2A), gene 317734. Description: ATG_zfER2a_XSP1: Attagene TRANS-FACTORIAL Multi-Species (XSP1) HepG2 Assay for zebrafish Estrogen Receptor (ESR2A) (AID 2283778). In a few lines:
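HepG2 cells transiently transfected with GAL4-UAS reporter units driven by a zebrafish ESR2A–Gal4 chimera; 24 h compound exposure with 3 nM 6-alpha-fluorotestosterone present. Reporter mRNA measured by RT-PCR with fluorescent capillary electrophoresis, fitted positive versus DMSO.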

For experiment [2], the target named is chicken Estrogen Receptor (ESR1), ESR1 (gene 396099) (UniProt P06212). Description: ATG_chERa_XSP1: Attagene TRANS-FACTORIAL Multi-Species (XSP1) HepG2 Assay for chicken Estrogen Receptor (ESR1) (AID 2283779). In a few lines:
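HepG2 cells transiently transfected with GAL4-UAS reporter units for chimeric chicken ERα-Gal4, dosed 24 h with 3 nM 6-alpha-fluorotestosterone present. Reporter mRNA by RT-PCR and capillary electrophoresis; gain-of-signal fit versus DMSO.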

The target of experiment [3] is Estrogen receptor (Homo sapiens) (UniProt P03372). Put plainly: ATG_hERa_XSP1: Attagene TRANS-FACTORIAL Multi-Species (XSP1) HepG2 Assay for human Estrogen Receptor (ESR1) (AID 2283780). Here is the method:
ATG_XSP1_multi-species_TRANS is a cell-based, multiplexed assay created by modifying the existing Attagene TRANS-FACTORIAL system to include a panel of nuclear receptors from some or all the following species: human (Homo sapiens), mouse (Mus musculus), frog (Xenopus laevis), zebrafish (Danio rerio), chicken (Gallus gallus), and turtle (Chrysemys picta). The ECOTOX-FACTORIAL format uses HepG2, a human liver cell line, with measurements taken at 24 hours after chemical dosing in a 24-well plate. Xsp1 included 3 nM 6-alpha-fluorotestosterone to partially stimulate the androgen receptor.ATG_hERa_XSP1 is one of 29 assay components measured or calculated from the ATG_XSP1_multi-species_TRANS assay. It is designed to make measurements of mRNA induction, a form of inducible reporter, as detected with fluorescence intensity signals by Reverse transcription polymerase chain reaction (RT-PCR) and Capillary electrophoresis technology.The assay endpoint ATG_hERa_XSP1 was analyzed in the positive analysis fitting direction relative to DMSO as the negative control and baseline of activity. […] Furthermore, this assay endpoint can be referred to as a primary readout, because this assay has produced multiple assay endpoints where this one serves a reporter gene function. […]

Experiment [4] deals with turtle Estrogen Receptor (ESR1), gene 101933533. Put plainly: ATG_trERa_XSP1: Attagene TRANS-FACTORIAL Multi-Species (XSP1) HepG2 Assay for turtle Estrogen Receptor (ESR1) (AID 2283781). The method, boiled down:
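Turtle ERa as a GAL4 chimera in transiently transfected HepG2 cells; reporter mRNA quantified 24 h after dosing by RT-PCR and capillary electrophoresis. 3 nM 6-alpha-fluorotestosterone present; gain of signal versus DMSO.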

The target of experiment [5] is Estrogen receptor beta (Homo sapiens) (UniProt Q92731). Put plainly: ATG_hERb_XSP1: Attagene TRANS-FACTORIAL Multi-Species (XSP1) HepG2 Assay for human Estrogen Receptor (ESR2) (AID 2283788). The method, boiled down: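 HepG2 cells transiently transfected with GAL4-UAS multiplexed reporter units, 3 nM 6-alpha-fluorotestosterone present; 24 h exposure. Reporter mRNA measured by RT-PCR, fluorescent labelling and capillary electrophoresis; gain of signal fitted against DMSO.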

The nature of experiment [6]: ATG_M_06_XSP1: Attagene TRANS-FACTORIAL Multi-Species (XSP1) HepG2 Assay for M06 Transcription Factor (Internal Marker) (AID 2283790). In a few lines:
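Transfected HepG2 multi-reporter system treated 24 h in the presence of 3 nM 6-alpha-fluorotestosterone. The M06 internal marker transcript was quantified by RT-PCR with capillary electrophoresis as a background control, and gain of signal was scored versus DMSO.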

The nature of experiment [7]: ATG_M_61_XSP1: Attagene TRANS-FACTORIAL Multi-Species (XSP1) HepG2 Assay for M61 Transcription Factor (Internal Marker) (AID 2283797). The method, boiled down:
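HepG2 cells transiently transfected with multiplexed GAL4-driven reporter units, dosed 24 h with 3 nM 6-alpha-fluorotestosterone present. Reporter mRNA quantified by RT-PCR, 6-FAM labelling, HpaI digestion and capillary electrophoresis; internal-marker background control, gain of signal versus DMSO.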

Chain of Estrogen receptor beta (Homo sapiens) (Q92731 whole entry, looked up, the tested form may be a part): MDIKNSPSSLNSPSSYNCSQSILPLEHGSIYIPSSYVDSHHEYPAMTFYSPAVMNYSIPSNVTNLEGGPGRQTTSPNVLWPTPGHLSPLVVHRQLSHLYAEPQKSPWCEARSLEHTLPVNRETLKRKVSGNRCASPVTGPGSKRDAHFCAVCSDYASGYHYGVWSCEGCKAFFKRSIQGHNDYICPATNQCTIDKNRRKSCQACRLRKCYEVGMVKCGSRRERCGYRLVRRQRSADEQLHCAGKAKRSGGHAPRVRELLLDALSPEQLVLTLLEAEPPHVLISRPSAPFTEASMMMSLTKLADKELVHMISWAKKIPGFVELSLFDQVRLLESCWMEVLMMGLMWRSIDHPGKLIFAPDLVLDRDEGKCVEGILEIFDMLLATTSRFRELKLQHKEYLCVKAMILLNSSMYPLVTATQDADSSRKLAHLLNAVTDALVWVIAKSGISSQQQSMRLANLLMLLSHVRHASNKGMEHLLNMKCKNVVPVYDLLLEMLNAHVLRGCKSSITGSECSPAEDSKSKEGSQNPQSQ
Chain of Estrogen receptor (Homo sapiens) (P03372 whole entry, looked up): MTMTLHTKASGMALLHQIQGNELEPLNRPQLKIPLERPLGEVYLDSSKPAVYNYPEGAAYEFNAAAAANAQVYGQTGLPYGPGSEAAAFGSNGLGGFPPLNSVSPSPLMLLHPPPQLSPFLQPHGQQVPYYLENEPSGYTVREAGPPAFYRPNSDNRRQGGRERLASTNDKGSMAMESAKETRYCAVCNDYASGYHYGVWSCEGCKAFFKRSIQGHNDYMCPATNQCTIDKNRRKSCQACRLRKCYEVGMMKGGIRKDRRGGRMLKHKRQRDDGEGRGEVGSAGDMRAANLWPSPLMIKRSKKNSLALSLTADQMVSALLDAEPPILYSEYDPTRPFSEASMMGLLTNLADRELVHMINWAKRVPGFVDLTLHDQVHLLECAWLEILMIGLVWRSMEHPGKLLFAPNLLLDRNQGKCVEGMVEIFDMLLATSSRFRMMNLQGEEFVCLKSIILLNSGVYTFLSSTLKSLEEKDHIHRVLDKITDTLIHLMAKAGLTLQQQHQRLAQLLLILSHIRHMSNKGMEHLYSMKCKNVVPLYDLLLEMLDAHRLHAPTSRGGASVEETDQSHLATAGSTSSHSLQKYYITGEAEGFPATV
Chain of chicken Estrogen Receptor (ESR1), ESR1 (gene 396099) (P06212 whole entry, looked up, the tested form may be a part): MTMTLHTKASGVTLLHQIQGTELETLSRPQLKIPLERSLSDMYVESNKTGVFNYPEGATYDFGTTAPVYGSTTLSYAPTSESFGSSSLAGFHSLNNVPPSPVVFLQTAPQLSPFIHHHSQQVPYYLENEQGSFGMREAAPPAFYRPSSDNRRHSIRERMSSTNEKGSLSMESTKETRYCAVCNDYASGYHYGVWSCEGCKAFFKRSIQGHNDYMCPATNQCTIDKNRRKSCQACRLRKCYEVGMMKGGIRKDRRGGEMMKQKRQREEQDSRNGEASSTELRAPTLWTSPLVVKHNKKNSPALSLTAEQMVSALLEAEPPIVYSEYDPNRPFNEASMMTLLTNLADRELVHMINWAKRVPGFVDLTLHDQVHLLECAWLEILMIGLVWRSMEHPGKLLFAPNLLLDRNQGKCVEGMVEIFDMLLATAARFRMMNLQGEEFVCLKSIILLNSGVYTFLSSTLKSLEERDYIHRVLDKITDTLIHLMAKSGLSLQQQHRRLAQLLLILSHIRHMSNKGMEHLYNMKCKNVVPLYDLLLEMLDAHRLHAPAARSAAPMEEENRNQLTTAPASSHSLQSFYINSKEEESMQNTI

As for `CN(CCOc1ccc(CC2SC(=O)NC2=O)cc1)c1ccccn1` (configuration not stated), the compound was classed as inactive in experiment [1], in experiment [3], in experiment [5], in experiment [6] and in experiment [7]. Moreover, the results for the AC50 in experiment [2] and in experiment [4] were 35.3 nM (active) and 37.2 nM (active), respectively.
